# IL-1B inflam inh: inflammasome signaling inhibition, IL-1 beta readout; THP-1 LPS/ATP IL-1B secretion, AlphaLISA, 16 h; active compounds read low; hit rate 4.7% among 360,000; activity change, % at 57.5 µM; AID 743279; in the data active means activity change below about -50%; inconclusive means mostly about -30% to -49%
#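 THP-1 cells pretreated 1 hr with compounds (up to 57.5 uM final), then stimulated with LPS (250 ng/mL final) plus ATP (1.25 mM final); secreted IL-1B measured by AlphaLISA after 16 hr, decreased signal indicating inhibition.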
# uPA surface inh: cell surface uPA generation inhibition; Potency, µM (titrated, usually from 38.3 µM), for the others: at the top dose activity change, negative = inhibition, actives largely listed as inhibitors; AID 540303; hit rate 0.31% among 330,000; cell surface uPA generation assay, qHTS; active means well fitted inhibition curve with a large enough effect; inconclusive means small, poorly fitted or top-dose-only effect; inactive means no such curve, though single readings can be large or run the other way; tested in mouse RAW 264.7 cells; further: potency means the concentration at half of the fitted maximal effect; nearly all actives have a fitted effect of over 55% in size
# TDP1 cell noCPT: qHTS for Inhibitors of human tyrosyl-DNA phosphodiesterase 1 (TDP1): qHTS in cells in absence of CPT. DT40 Tdp1-/- hTDP1 cells, no CPT, ATP luminescence, 48 h. Potency, µM (highest dose often 46.2 µM), without a hit: at the highest dose activity change, negative = growth inhibition, hits mostly inhibitors. hit rate 15% among 420,000. AID 686978, 2013; further: potency means the concentration at half of the fitted maximal effect; nearly all actives have a fitted effect of over 55% in size
#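 Luminescent ATP content (CellTiter-Glo) served as the growth readout. Knockout chicken DT40 cells expressing human TDP1 were exposed to compounds without camptothecin for a minimum 48 hr at 37 °C.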
# DT40 TDP1 CPT: growth inhibition of DT40 Tdp1-/-;hTDP1 cells with camptothecin (screen for TDP1 inhibitors); chicken DT40 Tdp1-/-;hTDP1 cells + 20 nM CPT, ATP luminescence, 48 h; hit rate 12% among 420,000; Potency, µM (highest dose often 46.2 µM), for inactives: top-dose activity change, negative = growth inhibition, actives largely listed as inhibitors; AID 686979; further: potency means the concentration at half of the fitted maximal effect; nearly all actives have a fitted effect of over 55% in size
#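 Chicken DT40 Tdp1-/- cells stably complemented with human TDP1 were seeded at 400 cells/well in medium containing 20 nM camptothecin, exposed to pin-transferred compounds, and grown at 37 °C for at least 48 hr. Viability was read as ATP luminescence.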
# HT1080-NT tox: kills 2HG-producing HT-1080-NT fibrosarcoma cells; hit rate 1.6% among 360,000; HT-1080-NT fibrosarcoma viability, CellTiter-Glo ATP luminescence, 48 h; Potency, µM (top dose mostly 46.1 µM), for inactives: at the top dose activity, negative = less viability, hits mostly cytotoxic;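 further: NT is the 2HG producing partner of a matched IDH1 knockdown line; potency means the concentration at half of the fitted maximal effect; 0% = DMSO-treated cells and -100% = media-only wells without cells; nearly all actives have a fitted effect of over 55% in size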
#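 Toxicity toward the 2HG-producing NT line was scored as %Activity, normalised to DMSO and no-cell wells, from CellTiter-Glo luminescence after 48 hours' treatment.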
# HT1080 IDH1KD tx: toxicity to HT-1080 IDH1 knockdown cells (counter line); HT-1080 IDH1 knockdown viability, ATP luminescence, 48 h; AID 686971; Potency, µM (doses to about 46.1 µM), for the others: top-dose activity, negative = toxicity, actives largely listed as cytotoxic; hit rate 2% among 360,000;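 further: potency means the concentration at half of the fitted maximal effect; 0% = DMSO wells and -100% = cell-free medium wells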
#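 Using the IDH1-knockdown HT-1080 line run in the same batch and compound series as the NT line, viability after 48 h at 37 °C was determined by CellTiter-Glo luminescence and expressed as % activity.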
# * hit, by the source's call; i = inactive; ? = inconclusive; . = not tested or not shown; [ ] = dose if it differs, or a comment. Shown are actives, neighbours in structure and some others; about 19% of the full set was active somewhere. Unless noted, the call rests on the fitted dose curve; in most records, active means well fitted curve in the direction sought with a large enough effect; inconclusive means small, poorly fitted or top-dose-only effect, or another doubt; inactive means no such curve, though single readings can be large; an effect the other way counts as inactive or inconclusive. Unless noted, on the % scale 0 is the no-effect control and ±100 the full control effect.
SMILES,IL-1B inflam inh,uPA surface inh,TDP1 cell noCPT,DT40 TDP1 CPT,HT1080-NT tox,HT1080 IDH1KD tx
COc1ccc(/C=C2\CCC(C3CCCC3)C2=O)cc1 (configuration not stated),0,2%,-4%,4%,8%,12%
O=CNc1ccc(/C=C/c2ccnc3ccccc23)cc1,.,.,14µM*,13µM*,.,.
CCOc1ccc2oc(C(=O)NCC(c3ccco3)N(C)C)c(C)c2c1 (configuration not stated),-6,6%,23µM*,16µM*,0%,3%
COC(=O)c1ccc(CNC(=O)COC(=O)/C=C/c2cccc(OC)c2)cc1,0,.,-29%,?,14%,-1%
O=C(Oc1ccc(Cl)cc1)c1ccc2nccnc2c1,-4,6%,-15%,4%,15%,11%
O=C(N/N=C/c1sc(N2CCOCC2)nc1-c1ccccc1)c1ccccc1F,29,1%,?,?,-4%,0%
O=C(c1ccc(CS(=O)Cc2ccccc2Cl)o1)N1CCN(c2cccc(Cl)c2)CC1 (configuration not stated),-23,0%,?,?,-37%,-26%
CC1CCCN(C(=O)c2cc3c(=O)n(C)c4ccccc4c3s2)C1 (configuration not stated),.,.,0%,-4%,.,.
C#CCOc1nc(C)cc(C)c1S(=O)(=O)c1ccccc1C,-56*,-5%,-2%,4%,-13%,0%
CCCCNC(=O)C1(C)CCN1C(=O)c1csnn1 (configuration not stated),3,.,-11%,-11%,?,7%
CCOc1ccccc1NC(=O)CN(c1cc(C)cc(C)c1)S(=O)(=O)c1c(C)nn(C)c1C,.,.,21µM*,21µM*,.,.
COc1ccc(CNc2ncnc3cc(Cl)ccc23)cc1OC,0,.,13µM*,?,-18%,-23%
CN(C)c1ccc(/C=C(/NC(=O)c2ccccc2)C(=O)N2CCCC2)cc1,28,-7%,-23%,?,0%,11%
Oc1ccccc1-c1nnc(COc2ccc(Cl)cc2Cl)o1,-28,?,?,21µM*,-9%,1%
CCc1nc(-c2ccc(C)c(S(=O)(=O)N3CCN(c4ccc(C(C)=O)cc4)CC3)c2)no1,.,.,7.3µM*,13µM*,.,.
CSc1ccc(Cl)c(C(=O)NCCOc2cc(C(C)C)ccc2C)c1,?,.,26µM*,29µM*,?,?
COc1ccc(C(=O)Oc2c(Sc3ccc(Cl)cc3)c(C)nn2C(C)(C)C)cc1OC,.,.,?,23µM*,.,.
OCC1OC(n2cnc3ncccc32)C(O)C1O (configuration not stated),16,.,6.5µM*,7.3µM*,21µM*,?
CC(=O)NC1=NN(C(C)=O)C(C)(c2cccs2)S1 (configuration not stated),15,-11%,?,?,2.9µM*,4.6µM*
CN(CC(=O)Nc1ccccc1C(F)(F)F)C(=O)CSc1nnc(-c2ccncc2)n1C,8,-8%,0%,2%,11%,0%
O=C1CSC(=Nc2ccc(O)cc2)N1c1ccc(O)cc1,2,-7%,9%,-2%,8%,9%
O=C(Nc1ccncc1)C1C(=O)c2ccccc2N(Cc2ccccc2)C1=O (configuration not stated),.,.,0.71µM*,1µM*,.,.
CN(C)c1ccc(/C=C/c2sc3ccccc3[n+]2CCCCI)cc1,.,.,0.71µM*,0.56µM*,.,.
O=C(Nc1ccccc1C(=O)NC(Cc1ccccc1)C(=O)NC1CCCCC1)c1ccccc1 (configuration not stated),18,-6%,26µM*,?,-7%,-3%
CC(C)C1C(=O)N(Cc2cn(CC3CCCCC3)nn2)CCS(=O)(=O)N1Cc1ccc(-c2ccccc2)cc1 (configuration not stated),-19,.,4.1µM*,13µM*,-26%,?
SMILES,IL-1B inflam inh,uPA surface inh,TDP1 cell noCPT,DT40 TDP1 CPT,HT1080-NT tox,HT1080 IDH1KD tx
CCOc1ccc(NC(=O)Cn2c(CCC(=O)O)ccc2-c2ccc(Cl)cc2)cc1,.,.,-4%,-1%,.,.
CCN(CC)S(=O)(=O)c1ccc(O)c(NC(=O)c2cc(-c3cc(OC)c(OC)c(OC)c3)nc3ccccc23)c1,-22,3%,21µM*,?,?,?
COc1ccccc1N1CCN(C(=O)CN(CCc2ccccc2)S(C)(=O)=O)CC1,1,-17%,10µM*,?,4%,13%
COc1ccc(C)cc1-n1c(-c2ccc(Cl)cc2)cc2c1CC(C)(C)CC2=O,.,.,15µM*,?,.,.
COc1cccc(C(=O)OCCN2CCOCC2)c1,2,-4%,-7%,-13%,6%,8%
O=C(Nc1ncc(Cc2ccc(F)cc2)s1)c1ccc2c(c1)CC(c1ccccc1)OC2=O (configuration not stated),.,.,23µM*,?,.,.
O=C(N/N=C/c1ccco1)c1cc(-c2cccc(Br)c2)nc2ccccc12,-10,-7%,5.8µM*,?,?,?
CCOC(=O)C1CCCN(c2ncnc3c2cnn3-c2ccc(C)c(Cl)c2)C1 (configuration not stated),.,.,-14%,?,.,.
Cc1ccc(C(=O)NCCSC(C)(C)C)cc1[N+](=O)[O-],1,-1%,?,?,10%,12%
Cc1cc(C)cc(OCC(O)CN2CCC(CN3C(=O)c4cccc5cccc(c45)C3=O)CC2)c1 (configuration not stated),-81*,-16%,?,15µM*,18µM*,18µM*
O=[N+]([O-])c1ccc(Oc2ccc(-c3nnco3)cc2)c(Cl)c1,-1,3%,-27%,-17%,-3%,-13%
COc1cc(C(=O)Nc2ccc(S(=O)(=O)N3CCCCC3C)cc2)cc(OC)c1OC (configuration not stated),?,-4%,?,21µM*,-26%,?
Cc1ccc(OCC(=O)NNC(=O)C2CCN(c3ncnc4sc(C)c(C)c34)CC2)cc1,-17,-7%,?,?,-18%,-16%
